For some of these results: Entries with a potency or affinity are not part of this list.

What all share (set-up): scale not given: direction of the effect not stated beside the values
Assay [1] deals with Protein translocase subunit SecA (Escherichia coli (strain K12)) (UniProt P10408). Briefly: Assay to Identify E. coli SecA ATPase Inhibitors. In kind it is functional. The conditions noted are these: 30 µM.
For assay [2], the target named is T1, Ubiquitin-activating enzyme e1, putative (Leishmania donovani (strain BPK282A1)) (UniProt E9BSI1).
T1 sequence (whole entry): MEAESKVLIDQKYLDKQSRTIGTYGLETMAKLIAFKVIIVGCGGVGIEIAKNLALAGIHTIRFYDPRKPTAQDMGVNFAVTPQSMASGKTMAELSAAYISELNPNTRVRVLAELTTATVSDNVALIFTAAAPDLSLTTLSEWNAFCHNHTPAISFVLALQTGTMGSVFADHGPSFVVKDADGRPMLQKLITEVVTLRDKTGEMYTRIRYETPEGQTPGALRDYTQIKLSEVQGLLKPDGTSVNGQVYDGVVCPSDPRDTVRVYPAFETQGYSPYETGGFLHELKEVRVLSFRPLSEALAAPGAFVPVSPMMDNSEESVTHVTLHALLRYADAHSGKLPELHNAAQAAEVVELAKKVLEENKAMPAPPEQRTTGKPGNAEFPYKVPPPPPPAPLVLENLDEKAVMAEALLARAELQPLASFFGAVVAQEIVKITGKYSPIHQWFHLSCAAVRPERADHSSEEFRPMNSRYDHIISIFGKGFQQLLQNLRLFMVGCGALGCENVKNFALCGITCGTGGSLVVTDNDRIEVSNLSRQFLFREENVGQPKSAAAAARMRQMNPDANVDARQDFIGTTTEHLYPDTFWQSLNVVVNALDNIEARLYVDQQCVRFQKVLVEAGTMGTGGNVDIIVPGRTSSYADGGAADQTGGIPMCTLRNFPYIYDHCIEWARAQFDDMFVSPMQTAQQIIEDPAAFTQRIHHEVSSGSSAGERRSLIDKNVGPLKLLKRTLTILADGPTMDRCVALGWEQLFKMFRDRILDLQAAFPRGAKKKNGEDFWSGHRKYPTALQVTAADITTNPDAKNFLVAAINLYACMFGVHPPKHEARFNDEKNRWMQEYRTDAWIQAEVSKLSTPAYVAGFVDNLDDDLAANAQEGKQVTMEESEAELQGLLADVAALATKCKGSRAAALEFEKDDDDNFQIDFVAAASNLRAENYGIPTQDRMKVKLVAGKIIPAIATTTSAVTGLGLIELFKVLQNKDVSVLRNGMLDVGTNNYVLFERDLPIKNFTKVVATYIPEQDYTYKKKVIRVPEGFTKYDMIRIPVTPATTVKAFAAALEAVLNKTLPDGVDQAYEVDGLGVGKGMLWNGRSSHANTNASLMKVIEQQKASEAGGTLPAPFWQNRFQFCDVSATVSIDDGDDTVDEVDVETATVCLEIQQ
Nature of the assay: Leishmania donovani Ubiquitin Activating Enzyme (LdE1). In kind it is functional. The conditions noted are these: 30 µM.

The target in assay [3] is AMP-activated protein kinase, AMPK (Homo sapiens) (UniProt P54646+O43741+P54619+Q9UGJ0+Q9Y478+Q13131+Q9UGI9). Briefly: AMP-dependent Kinase enzyme assay. An in vitro enzyme assay that detects ADP turnover that is directly proportional to AMPK activity. This uses naive AMPK that is activated during the assay with MK-8722. The format is functional. Conditions: 30 µM.
Assay [4] concerns the target Sialic acid-binding Ig-like lectin 9 (Homo sapiens) (UniProt Q9Y336). Briefly: Hs-Siglec9 ALPHAscreen SOP 20170721. Conditions: 10 µM.
The subject of assay [5] is Trypanosoma cruzi. Nature of the assay: Trypanosoma cruzi phosphomannomutase and mannose-1-phosphate guanylyltransferase assay. Conditions: 10 µM. In kind it is functional.
For assay [6], the target named is T2, Arginase-2, mitochondrial (Homo sapiens) (UniProt P78540).
T2 sequence (whole entry): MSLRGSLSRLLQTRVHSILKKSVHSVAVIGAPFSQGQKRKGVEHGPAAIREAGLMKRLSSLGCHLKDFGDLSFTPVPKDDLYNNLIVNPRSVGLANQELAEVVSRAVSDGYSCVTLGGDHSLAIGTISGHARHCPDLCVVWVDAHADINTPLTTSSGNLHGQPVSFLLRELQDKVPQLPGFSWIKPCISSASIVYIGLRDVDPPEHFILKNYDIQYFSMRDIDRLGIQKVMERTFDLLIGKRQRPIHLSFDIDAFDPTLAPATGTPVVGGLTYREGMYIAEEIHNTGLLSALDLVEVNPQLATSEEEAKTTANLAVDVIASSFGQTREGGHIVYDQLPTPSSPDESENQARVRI
Nature of the assay: in vitro enzyme assay to detect the production of urea directly proportional to the activity of Arginase II. Further: in the data most compounds retested in dose-response had high values. The conditions noted are these: 33.3 µM. In kind it is functional.

The target in assay [7] is T3, Proteasome subunit beta (Trypanosoma cruzi) (UniProt O96673).
T3 sequence (whole entry): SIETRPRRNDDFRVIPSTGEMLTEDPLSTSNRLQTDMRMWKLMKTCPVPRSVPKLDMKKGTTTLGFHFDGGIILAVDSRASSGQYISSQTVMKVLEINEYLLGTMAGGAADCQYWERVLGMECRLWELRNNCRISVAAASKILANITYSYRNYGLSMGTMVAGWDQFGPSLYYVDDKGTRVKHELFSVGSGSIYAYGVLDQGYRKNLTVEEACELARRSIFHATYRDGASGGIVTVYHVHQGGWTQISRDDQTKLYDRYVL
Nature of the assay: Trypanosoma cruzi proteasome chymotrypsin-like activity (TcProtChymo) assay. Further: in the data most compounds retested in dose-response had high values. The format is functional. The conditions noted are these: 9.37 µM.

For assay [8], the species on record is Homo sapiens. Nature of the assay: To identify inhibition of the IFN signalling (Jak-Stat) pathway via expression of an eGFP reporter gene under the control of an IFN-stimulated response element (ISRE) containing MxA promoter. The format is functional. The conditions noted are these: 30 µM. On the technique in general: Reporter assays use an easily measured gene product as a stand-in for the process of interest.

For assay [9], the target named is T4, Tyrosyl-tRNA synthetase, putative (Trypanosoma cruzi (strain CL Brener)) (UniProt Q4DSP6).
T4 sequence (whole entry): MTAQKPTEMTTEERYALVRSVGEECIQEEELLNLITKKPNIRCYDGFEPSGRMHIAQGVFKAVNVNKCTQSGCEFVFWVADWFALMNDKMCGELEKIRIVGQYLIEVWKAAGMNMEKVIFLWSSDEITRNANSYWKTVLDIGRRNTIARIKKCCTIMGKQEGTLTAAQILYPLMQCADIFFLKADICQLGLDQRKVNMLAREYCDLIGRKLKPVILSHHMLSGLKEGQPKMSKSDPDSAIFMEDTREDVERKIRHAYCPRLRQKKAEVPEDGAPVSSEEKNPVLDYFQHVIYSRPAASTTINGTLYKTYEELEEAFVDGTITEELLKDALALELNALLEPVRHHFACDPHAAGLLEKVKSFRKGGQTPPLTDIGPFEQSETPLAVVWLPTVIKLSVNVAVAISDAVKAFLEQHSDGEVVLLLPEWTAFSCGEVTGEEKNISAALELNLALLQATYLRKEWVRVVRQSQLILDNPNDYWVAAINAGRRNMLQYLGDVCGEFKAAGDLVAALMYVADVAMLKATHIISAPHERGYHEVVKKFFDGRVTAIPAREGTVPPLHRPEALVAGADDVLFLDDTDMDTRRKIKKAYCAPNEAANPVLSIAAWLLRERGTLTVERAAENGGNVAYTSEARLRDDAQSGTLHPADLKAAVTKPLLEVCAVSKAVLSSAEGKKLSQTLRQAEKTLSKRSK
Nature of the assay: Trypanosoma cruzi tyrosyl tRNA synthetase (TcYRS) _High Tyrosine SOP. Further: in the data most compounds retested in dose-response had high values. In kind it is functional. Conditions: 30 µM.

Assay [10] addresses T4, Tyrosyl-tRNA synthetase, putative (Trypanosoma cruzi (strain CL Brener)). Briefly: Trypanosoma cruzi tyrosyl tRNA synthetase (TcYRS) SOP. In kind it is functional. The conditions noted are these: 30 µM.
Assay [11] addresses Chromo domain-containing protein 1 (Saccharomyces cerevisiae (strain ATCC 204508 / S288c) (Baker's yeast)) (UniProt P32657). Nature of the assay: ScCHD-1 Enzyme Inhibition Assay. Further: in the data most compounds retested in dose-response had high values. The format is functional. The conditions noted are these: 30 µM.

Chain of Chromo domain-containing protein 1 (Saccharomyces cerevisiae (strain ATCC 204508 / S288c) (Baker's yeast)) (P32657 whole entry, the tested form may be a part): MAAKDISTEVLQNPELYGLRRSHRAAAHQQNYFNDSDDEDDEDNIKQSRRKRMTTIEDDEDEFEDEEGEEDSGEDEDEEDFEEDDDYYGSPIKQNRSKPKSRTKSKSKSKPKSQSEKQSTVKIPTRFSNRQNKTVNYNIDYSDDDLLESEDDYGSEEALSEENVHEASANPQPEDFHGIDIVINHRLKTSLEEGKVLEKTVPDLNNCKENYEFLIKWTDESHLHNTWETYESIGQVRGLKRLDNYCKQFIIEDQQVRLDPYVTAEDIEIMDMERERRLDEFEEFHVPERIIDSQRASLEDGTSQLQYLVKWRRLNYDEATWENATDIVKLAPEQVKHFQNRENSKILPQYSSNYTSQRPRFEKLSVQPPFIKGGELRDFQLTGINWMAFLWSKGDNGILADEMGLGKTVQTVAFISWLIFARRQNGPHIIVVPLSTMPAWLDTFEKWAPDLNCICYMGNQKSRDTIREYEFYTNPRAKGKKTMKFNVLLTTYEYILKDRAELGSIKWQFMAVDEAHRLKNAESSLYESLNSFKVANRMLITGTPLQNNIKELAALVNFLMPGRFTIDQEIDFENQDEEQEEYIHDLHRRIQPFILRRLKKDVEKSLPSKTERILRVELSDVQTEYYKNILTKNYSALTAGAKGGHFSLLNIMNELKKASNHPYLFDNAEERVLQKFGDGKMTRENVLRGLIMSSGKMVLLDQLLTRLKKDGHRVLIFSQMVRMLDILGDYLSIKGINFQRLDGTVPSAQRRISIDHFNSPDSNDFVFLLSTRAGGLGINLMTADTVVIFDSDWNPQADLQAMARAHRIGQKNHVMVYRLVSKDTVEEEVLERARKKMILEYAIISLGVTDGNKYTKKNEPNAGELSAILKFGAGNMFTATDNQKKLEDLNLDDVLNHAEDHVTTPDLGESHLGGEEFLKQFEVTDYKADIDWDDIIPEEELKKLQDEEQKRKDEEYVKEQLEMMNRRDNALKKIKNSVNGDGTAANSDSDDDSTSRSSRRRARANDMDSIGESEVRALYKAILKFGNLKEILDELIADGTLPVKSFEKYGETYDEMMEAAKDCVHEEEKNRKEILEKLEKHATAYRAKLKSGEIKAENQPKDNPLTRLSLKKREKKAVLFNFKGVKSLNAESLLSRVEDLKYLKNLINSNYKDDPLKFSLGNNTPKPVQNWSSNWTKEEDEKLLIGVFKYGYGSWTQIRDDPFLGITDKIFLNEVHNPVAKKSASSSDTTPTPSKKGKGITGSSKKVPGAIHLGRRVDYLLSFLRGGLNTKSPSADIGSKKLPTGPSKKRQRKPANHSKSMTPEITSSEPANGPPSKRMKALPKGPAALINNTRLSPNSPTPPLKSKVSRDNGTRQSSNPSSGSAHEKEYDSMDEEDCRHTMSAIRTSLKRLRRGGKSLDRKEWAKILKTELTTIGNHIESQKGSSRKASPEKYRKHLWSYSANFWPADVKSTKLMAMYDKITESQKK
Chain of Sialic acid-binding Ig-like lectin 9 (Homo sapiens) (Q9Y336 whole entry): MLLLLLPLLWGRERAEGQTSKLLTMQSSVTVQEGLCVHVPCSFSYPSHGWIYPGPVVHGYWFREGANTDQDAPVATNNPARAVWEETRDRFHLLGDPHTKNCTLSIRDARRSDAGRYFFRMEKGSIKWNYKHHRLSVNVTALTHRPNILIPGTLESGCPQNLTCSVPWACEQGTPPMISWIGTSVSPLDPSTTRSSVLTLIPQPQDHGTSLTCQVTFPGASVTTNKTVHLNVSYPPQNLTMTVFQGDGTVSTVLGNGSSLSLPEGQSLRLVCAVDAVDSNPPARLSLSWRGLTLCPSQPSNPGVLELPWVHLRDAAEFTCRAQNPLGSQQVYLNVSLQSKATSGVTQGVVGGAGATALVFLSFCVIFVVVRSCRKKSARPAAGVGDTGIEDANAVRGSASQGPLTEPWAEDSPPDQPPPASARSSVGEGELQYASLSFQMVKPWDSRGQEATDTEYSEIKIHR
Chain of Protein translocase subunit SecA (Escherichia coli (strain K12)) (P10408 whole entry): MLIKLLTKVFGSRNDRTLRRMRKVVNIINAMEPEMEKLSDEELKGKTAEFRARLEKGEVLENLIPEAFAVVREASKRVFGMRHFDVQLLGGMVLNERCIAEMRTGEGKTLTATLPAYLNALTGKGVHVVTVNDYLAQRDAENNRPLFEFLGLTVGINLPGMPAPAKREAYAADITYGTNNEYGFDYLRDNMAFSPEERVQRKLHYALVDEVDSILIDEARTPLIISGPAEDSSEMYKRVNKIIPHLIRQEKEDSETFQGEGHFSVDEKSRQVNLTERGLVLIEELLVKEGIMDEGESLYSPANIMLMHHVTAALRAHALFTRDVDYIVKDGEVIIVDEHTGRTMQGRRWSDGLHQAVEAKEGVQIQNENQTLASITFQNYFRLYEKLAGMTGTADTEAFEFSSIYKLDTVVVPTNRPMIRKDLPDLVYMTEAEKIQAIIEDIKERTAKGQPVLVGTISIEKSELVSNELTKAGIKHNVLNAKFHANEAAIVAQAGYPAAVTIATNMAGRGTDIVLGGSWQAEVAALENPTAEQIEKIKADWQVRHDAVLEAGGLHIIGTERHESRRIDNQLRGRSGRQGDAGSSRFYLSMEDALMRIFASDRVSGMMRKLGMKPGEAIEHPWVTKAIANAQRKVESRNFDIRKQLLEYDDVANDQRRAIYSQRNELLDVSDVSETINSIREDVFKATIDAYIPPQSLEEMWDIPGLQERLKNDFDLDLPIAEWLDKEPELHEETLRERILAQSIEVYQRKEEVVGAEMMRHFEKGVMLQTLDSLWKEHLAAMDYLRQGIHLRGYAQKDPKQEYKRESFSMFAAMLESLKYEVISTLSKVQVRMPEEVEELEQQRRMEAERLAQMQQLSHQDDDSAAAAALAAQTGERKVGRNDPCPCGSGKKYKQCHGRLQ

As for `Cc1nn(C)c(Cl)c1CNCc1cccnc1N1CCOCC1`, the Percent Effect in assay [1] was -8.75%; in [2] it was 21.1%; in [3], -0.469%; in assay [4] it was -3.82%; in assay [5] it was 0.682%; in [6], -3.55%. The Percent Effect is 21% in assay [7]; 3.88% in assay [8]; 9.57% in [9]; 18.2% in [10]; -6.81% in assay [11].

For the compound `N#Cc1cccc(C(=O)N2CCc3ncc(Cn4cccn4)n3CC2)c1`, the Percent Effect in [1] is -2.76%; in assay [2], -5.33%; in [3] it was 6.89%; in assay [4] it was -4.2%; in assay [5] it was -1.74%; in assay [6], -56.1%. In addition, the Percent Effect in [7] is 2.22%; in [8], -20.1%; in assay [9], -3.12%; in assay [10], -2.5%; in assay [11], -3.63%.

For the compound `NC(=O)C1CCN(Cc2cccc(NC(=O)c3ccsc3)c2)CC1`, the Percent Effect was -6.14% in [1]; 2.67% in [2]; -1.03% in assay [3]; 5.05% in [4]; 3.99% in assay [5]; -2.08% in [6]. Moreover, the Percent Effect is 7.85% in assay [7]; 17% in [8]; 7.1% in assay [9]; 13.6% in assay [10]; -5.67% in [11].

In the case of `CC(CNC(=O)c1ccccc1Oc1cccnc1)N(C)C` (stereo not drawn), the Percent Effect in assay [1] was -2.21%; in assay [2], 10.8%; in [3], -2.99%; in [4] it was 12.9%; in [5], 5.41%; in assay [6], -0.476%. Moreover, the Percent Effect in [7] was 5.69%; in [8], -6.47%; in [9] it was 3.7%; in assay [10], 9.76%; in assay [11], -1.53%.

Turning to `O=C(O)c1cc2c(nc1O)CC(c1cccc(Cl)c1)CC2=O` (stereo not drawn), the Percent Effect is -6.48% in assay [1]; 1.33% in assay [2]; 28.2% in assay [3]; 2.46% in [4]; -5.7% in assay [5]; -6.16% in [6]. For the same compound, the Percent Effect was 7.21% in assay [7]; 1.57% in assay [8]; 4.23% in [9]; 2.56% in assay [10]; -9.15% in [11].

Turning to `COC(=O)CCC(=O)N1CCC2(CN(Cc3cccc(F)c3)C2)C1`, the Percent Effect in assay [1] is -1.57%; in assay [2], 0%; in [3], 35.4%; in assay [4], 0.909%; in assay [5], 1.54%; in assay [6], -52.5%. The Percent Effect was 1.71% in [7]; -9.09% in [8]; -2.08% in assay [9]; -2.5% in [10]; -1.45% in assay [11].

Regarding `CC(C)c1ncncc1C(=O)N1CCCN(Cc2cccs2)CC1`, the Percent Effect is -1.81% in assay [1]; 16.2% in [2]; -2.92% in assay [3]; -2.71% in [4]; 8.08% in assay [5]; -6.47% in [6]. The Percent Effect was 6.46% in [7]; 5.27% in [8]; 6.93% in [9]; 18.3% in [10]; -5.18% in assay [11].

`O=C1COC2(CCN(CC3CC3)CC2)CN1c1ccccc1`: the Percent Effect in assay [1] was -0.394%; in assay [2], 2.74%; in [3] it was -5.09%; in assay [4], 8.07%; in [5] it was 4.17%; in [6] it was -2%. In addition, the Percent Effect in assay [7] was 18.6%; in assay [8], -21.4%; in assay [9] it was 9.38%; in assay [10] it was 8.64%; in assay [11], -1.91%.

(Values after ChEMBL document CHEMBL3988442, “University of Dundee, Small-Polar-MMV Screening Library” (2021).)
